Of roughly 7,900 targets only a part is listed; those with a hit were picked by preference. About 0.6% of all pairs of compound and target were hits. Unmarked numbers belong to inactive results.
Tests used:
Experiment in all cases: log2 fold change, soluble protein after heating vs DMSO (PISA); higher = thermal stabilisation; K562 cells, 10 uM, 30 min; active = over 0.2 and 3.5 SD of the protein, either way, in both replicates (recomputed)
[1] = compound: CS(=O)(=O)c1ccc(-c2cnc(N)c(C(=O)Nc3ccccc3)n2)cc1
Procedure, shortened: (§1)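 Thermal stability values are relative to control samples and come from duplicates. They are expressed as log2 fold changes. For measurement, K562 cells (2×10^6 cells/mL) received 10 μM compound for 30 min, and aliquots were heated for 3 min over 48°C-58°C, pooled, and extracted at 4°C in PBS with 0.5% NP-40. Soluble protein, the supernatant after 21,000xg for 90 min, was quantified by TMTpro 16plex LC-MS/MS with equalised channel sums.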

crizotinib = compound: C[C@@H](Oc1cc(-c2cnn(C3CCNCC3)c2)cnc1N)c1c(Cl)ccc(F)c1Cl [crizotinib]
Procedure, shortened: as §1

[2] = compound: C[C@@H]1COCCN1C2=NC(=NC(=C2)C3(CC3)S(=O)(=O)C)C4=C5C=CNC5=CC=C4
Procedure, shortened: as §1

duvelisib = compound: C[C@H](Nc1ncnc2nc[nH]c12)c1cc2cccc(Cl)c2c(=O)n1-c1ccccc1 [duvelisib]
Procedure, shortened: as §1

gandotinib = compound: Cc1cc(Nc2cc(CN3CCOCC3)c3nc(C)c(Cc4ccc(Cl)cc4F)n3n2)n[nH]1 [gandotinib]
Procedure, shortened: as §1

tozasertib = compound: Cc1cc(Nc2cc(N3CCN(C)CC3)nc(Sc3ccc(NC(=O)C4CC4)cc3)n2)n[nH]1 [tozasertib]
Procedure, shortened: as §1

[3] = compound: Cc1cc(SCc2sc(-c3ccc(C(F)(F)F)cc3)nc2C)ccc1OCC(=O)O
Procedure, shortened: as §1

doramapimod = compound: Cc1ccc(-n2nc(C(C)(C)C)cc2NC(=O)Nc2ccc(OCCN3CCOCC3)c3ccccc23)cc1 [doramapimod]
Procedure, shortened: as §1

ispinesib = compound: Cc1ccc(C(=O)N(CCCN)[C@@H](c2nc3cc(Cl)ccc3c(=O)n2Cc2ccccc2)C(C)C)cc1 [ispinesib]
Procedure, shortened: as §1

[4] = compound: C[C@H](C1=CC=C(C=C1)C(=O)NC2=C3C=CNC3=NC=C2)N
Procedure, shortened: as §1

Chain of UniProt Q9Y4K4 (Q9Y4K4 whole entry, looked up): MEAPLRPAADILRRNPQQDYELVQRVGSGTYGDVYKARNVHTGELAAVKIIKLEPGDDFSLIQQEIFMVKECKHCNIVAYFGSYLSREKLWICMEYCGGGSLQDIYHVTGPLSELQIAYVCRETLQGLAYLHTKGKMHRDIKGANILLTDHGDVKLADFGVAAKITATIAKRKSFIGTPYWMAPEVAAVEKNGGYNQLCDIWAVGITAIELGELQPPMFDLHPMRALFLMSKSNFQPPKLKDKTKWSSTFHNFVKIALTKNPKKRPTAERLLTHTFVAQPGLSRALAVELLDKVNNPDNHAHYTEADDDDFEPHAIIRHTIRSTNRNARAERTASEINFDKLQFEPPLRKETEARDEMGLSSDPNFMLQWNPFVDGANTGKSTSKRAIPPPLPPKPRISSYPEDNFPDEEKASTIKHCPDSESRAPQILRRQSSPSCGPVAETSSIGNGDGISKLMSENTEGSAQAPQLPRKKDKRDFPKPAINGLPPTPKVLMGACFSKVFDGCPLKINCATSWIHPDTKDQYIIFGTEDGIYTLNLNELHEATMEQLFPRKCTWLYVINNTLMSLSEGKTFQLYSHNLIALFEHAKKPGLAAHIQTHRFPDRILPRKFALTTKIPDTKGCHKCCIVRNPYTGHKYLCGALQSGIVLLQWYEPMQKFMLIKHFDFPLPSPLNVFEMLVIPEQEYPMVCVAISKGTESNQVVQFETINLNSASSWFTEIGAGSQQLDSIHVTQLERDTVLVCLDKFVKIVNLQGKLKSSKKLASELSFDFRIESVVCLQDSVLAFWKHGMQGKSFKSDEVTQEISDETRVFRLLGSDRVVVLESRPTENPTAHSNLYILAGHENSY
Chain of UniProt Q9H3U5 (Q9H3U5 whole entry, looked up): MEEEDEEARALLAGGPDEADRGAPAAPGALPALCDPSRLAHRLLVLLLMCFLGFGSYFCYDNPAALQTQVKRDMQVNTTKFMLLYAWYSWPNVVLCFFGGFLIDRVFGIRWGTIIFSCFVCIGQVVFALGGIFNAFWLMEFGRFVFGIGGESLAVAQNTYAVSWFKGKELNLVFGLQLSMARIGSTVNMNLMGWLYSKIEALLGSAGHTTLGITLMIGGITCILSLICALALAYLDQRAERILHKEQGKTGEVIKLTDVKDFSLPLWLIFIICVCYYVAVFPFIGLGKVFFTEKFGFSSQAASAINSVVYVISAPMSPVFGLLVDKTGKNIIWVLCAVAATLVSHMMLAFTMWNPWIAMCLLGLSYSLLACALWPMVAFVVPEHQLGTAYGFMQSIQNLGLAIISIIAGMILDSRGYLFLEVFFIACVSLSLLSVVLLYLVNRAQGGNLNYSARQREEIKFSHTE
Chain of UniProt Q92604 (Q92604 whole entry, looked up): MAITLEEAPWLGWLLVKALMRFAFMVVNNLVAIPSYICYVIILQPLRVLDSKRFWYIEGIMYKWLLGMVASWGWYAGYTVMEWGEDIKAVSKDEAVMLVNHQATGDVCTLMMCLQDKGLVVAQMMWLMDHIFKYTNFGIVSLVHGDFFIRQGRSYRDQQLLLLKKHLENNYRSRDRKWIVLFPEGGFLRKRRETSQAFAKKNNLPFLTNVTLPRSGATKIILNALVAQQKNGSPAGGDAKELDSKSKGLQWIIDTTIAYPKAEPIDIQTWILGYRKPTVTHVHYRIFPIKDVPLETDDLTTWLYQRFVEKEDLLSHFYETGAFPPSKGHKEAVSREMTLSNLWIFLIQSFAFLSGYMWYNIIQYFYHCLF
Chain of UniProt Q71SY5 (Q71SY5 whole entry, looked up): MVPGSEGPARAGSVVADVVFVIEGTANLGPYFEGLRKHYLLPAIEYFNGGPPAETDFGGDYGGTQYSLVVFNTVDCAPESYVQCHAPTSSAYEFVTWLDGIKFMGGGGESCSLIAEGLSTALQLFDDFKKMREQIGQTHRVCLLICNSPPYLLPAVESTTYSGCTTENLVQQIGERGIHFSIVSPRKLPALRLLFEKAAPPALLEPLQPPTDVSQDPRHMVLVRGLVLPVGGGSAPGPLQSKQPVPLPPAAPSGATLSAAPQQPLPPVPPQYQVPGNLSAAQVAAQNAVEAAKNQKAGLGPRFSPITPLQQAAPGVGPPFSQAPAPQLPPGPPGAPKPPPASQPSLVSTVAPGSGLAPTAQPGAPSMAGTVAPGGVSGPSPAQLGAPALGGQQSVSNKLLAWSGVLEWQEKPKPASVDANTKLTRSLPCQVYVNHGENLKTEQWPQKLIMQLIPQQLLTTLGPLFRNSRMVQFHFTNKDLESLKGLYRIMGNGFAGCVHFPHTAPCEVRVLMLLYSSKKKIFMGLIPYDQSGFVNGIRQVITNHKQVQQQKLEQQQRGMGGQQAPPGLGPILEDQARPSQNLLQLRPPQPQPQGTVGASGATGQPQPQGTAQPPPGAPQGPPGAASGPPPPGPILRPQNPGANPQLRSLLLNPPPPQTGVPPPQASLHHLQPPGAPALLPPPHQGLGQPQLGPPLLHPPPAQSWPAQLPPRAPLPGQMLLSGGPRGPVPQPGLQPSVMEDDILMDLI
Chain of UniProt Q7L590 (Q7L590 whole entry, looked up): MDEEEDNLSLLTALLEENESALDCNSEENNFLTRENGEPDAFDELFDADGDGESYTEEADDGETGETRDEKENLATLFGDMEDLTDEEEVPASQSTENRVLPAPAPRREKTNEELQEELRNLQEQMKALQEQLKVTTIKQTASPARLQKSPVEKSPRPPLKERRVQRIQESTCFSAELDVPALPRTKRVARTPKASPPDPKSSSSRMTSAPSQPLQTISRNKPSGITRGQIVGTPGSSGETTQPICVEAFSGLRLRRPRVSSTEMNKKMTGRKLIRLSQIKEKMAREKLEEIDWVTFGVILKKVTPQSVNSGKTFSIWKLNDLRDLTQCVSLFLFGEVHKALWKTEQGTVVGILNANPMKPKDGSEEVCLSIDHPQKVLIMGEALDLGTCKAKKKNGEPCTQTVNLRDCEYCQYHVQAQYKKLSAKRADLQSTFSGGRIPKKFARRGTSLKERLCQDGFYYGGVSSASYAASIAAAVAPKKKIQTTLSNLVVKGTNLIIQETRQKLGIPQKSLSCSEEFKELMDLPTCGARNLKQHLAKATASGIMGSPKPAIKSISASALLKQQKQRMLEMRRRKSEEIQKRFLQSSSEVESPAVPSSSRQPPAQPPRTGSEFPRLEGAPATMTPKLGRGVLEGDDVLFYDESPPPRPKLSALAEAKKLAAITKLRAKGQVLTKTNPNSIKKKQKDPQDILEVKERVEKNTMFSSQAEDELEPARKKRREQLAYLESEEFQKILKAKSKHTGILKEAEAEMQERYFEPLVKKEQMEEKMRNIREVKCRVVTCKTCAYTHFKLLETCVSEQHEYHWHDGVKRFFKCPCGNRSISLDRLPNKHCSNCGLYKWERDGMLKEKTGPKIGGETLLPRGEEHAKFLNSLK
Chain of UniProt Q08334 (Q08334 whole entry, looked up): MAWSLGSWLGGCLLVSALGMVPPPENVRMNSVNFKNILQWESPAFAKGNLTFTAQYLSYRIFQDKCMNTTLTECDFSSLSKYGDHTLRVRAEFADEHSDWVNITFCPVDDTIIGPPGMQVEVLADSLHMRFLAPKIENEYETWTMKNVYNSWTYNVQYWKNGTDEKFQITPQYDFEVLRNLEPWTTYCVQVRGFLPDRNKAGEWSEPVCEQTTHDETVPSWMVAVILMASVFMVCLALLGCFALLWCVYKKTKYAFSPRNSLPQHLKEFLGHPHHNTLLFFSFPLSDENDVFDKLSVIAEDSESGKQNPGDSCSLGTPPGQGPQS
Chain of UniProt O95819 (O95819 whole entry, looked up): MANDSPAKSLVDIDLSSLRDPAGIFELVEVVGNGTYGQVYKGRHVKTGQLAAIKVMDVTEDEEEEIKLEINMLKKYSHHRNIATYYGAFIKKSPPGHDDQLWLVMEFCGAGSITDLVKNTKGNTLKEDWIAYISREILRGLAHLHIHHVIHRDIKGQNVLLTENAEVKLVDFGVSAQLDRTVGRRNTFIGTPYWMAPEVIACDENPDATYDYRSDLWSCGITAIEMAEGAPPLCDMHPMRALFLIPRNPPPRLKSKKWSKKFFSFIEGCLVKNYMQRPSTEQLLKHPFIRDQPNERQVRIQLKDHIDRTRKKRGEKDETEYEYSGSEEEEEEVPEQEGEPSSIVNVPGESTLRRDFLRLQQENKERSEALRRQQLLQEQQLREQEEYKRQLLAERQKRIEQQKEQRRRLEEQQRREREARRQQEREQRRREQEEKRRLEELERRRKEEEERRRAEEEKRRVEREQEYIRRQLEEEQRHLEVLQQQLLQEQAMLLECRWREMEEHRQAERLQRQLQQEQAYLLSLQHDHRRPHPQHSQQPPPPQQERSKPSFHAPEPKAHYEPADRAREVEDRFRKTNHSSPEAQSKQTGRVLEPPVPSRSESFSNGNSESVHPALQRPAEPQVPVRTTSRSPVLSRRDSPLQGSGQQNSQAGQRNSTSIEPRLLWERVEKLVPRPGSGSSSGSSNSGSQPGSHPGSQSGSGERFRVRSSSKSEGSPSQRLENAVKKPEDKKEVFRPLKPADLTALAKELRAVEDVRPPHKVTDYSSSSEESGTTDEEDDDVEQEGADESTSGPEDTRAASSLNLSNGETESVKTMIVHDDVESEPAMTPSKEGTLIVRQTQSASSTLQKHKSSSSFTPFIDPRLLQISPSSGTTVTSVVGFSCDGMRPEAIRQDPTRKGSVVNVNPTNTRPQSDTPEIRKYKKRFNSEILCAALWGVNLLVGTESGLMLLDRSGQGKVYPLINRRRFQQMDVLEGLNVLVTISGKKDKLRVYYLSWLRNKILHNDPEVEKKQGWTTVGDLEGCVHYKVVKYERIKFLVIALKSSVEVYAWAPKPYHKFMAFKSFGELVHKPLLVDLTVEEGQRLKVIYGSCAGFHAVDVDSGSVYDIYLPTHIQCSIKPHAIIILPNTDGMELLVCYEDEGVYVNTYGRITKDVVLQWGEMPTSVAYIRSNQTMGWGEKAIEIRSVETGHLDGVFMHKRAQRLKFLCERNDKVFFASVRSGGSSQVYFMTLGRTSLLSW
Chain of UniProt O15243 (O15243 whole entry, looked up): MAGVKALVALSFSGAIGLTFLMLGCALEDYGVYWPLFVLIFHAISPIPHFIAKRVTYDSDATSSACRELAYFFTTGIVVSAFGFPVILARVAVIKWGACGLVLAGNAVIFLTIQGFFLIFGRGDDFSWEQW

Target | log2 fold change [1] | log2 fold change (crizotinib) | log2 fold change [2] | log2 fold change (duvelisib) | log2 fold change (gandotinib) | log2 fold change (tozasertib) | log2 fold change [3] | log2 fold change (doramapimod) | log2 fold change (ispinesib) | log2 fold change [4]
IL10RB (UniProt Q08334) | 0.004 | 0.009 | -0.031 | 0.018 | -0.238 | -0.122 | 0.089 | -0.007 | – | –
MED12 isoform 2 (UniProt Q93074) | -0.088 | -0.088 | 0.207 | 0.068 | -0.009 | 0.012 | 0.048 | 0.095 | -0.117 | –
LPGAT1 (UniProt Q92604) | -0.01 | -0.101 | 0.073 | -0.02 | – | -0.088 | 0.16 | -0.038 | -0.237 | 0.015
IP6K1 (UniProt Q92551) | 0.129 | – | -0.072 | 0.065 | -0.145 | -0.027 | 0.23 | – | -0.437 | 0.295
MARCHF3 (UniProt Q86UD3) | 0.243 | – | 0.029 | – | – | – | – | – | – | –
LPIN3 isoform 2 (UniProt Q9BQK8) | 0.016 | – | 0.125 | 0.002 | -0.059 | -0.065 | 0.015 | – | -0.037 | 0.011
MAPK12 (UniProt P53778) | -0.005 | – | 0.105 | -0.005 | 0.037 | 0.099 | 0.01 | – | -0.036 | -0.106
METAP1D (UniProt Q6UB28) | -0.009 | -0.041 | 0.147 | 0.03 | – | -0.055 | 0.01 | -0.091 | -0.032 | -0.037
MED25 isoform 3 (UniProt Q71SY5) | 0.061 | 0.021 | – | 0.061 | 0.19 | 0.136 | 0.162 | 0.085 | -0.018 | 0
KDELR2 (UniProt P33947) | 0.056 | 0.035 | 0.205 | 0.099 | -0.107 | -0.027 | -0.007 | 0.016 | 0.016 | -0.096
INTS5 (UniProt Q6P9B9) | 0.029 | -0.013 | 0.058 | 0.047 | – | 0.076 | 0.008 | 0.006 | 0.025 | –
IL27RA (UniProt Q6UWB1) | -0.031 | 0.029 | 0.539 (active) | 0.244 | – | -0.039 | -0.109 | 0.211 | 0.043 | -0.121
MAP4K4 isoform 3 (UniProt O95819) | -0.058 | – | 0.002 | 0.091 | 0.311 | -0.169 | 0.017 | -0.156 | -0.05 | -0.055
ILRUN (UniProt Q9H6K1) | -0.033 | 0.115 | 0.028 | 0.021 | – | -0.087 | 0.029 | 0.005 | 0.032 | -0.038
MCM10 (UniProt Q7L590) | -0.171 | -0.015 | -0.102 | – | 0.092 | 0.144 | – | -0.01 | – | –
MED29 (UniProt Q9NX70) | – | – | – | -0.025 | – | – | 0.171 | – | – | –
MFSD1 isoform 6 (UniProt Q9H3U5) | 0.035 | – | 0.076 | – | -0.077 | 0.041 | – | – | -0.367 (active) | -0.03
LAMP2 isoform 2 (UniProt P13473) | – | -0.424 (active) | 0.119 | 0.344 (active) | 0.066 | -0.071 | 0.011 | 0.002 | – | -0.051
MAP4K5 (UniProt Q9Y4K4) | 0.019 | – | 0.072 | – | -0.067 | -0.088 | – | -0.064 | -0.045 | 0.24
LEPROT (UniProt O15243) | – | – | -0.149 | 0.045 | 0.081 | 0.003 | -0.026 | – | – | 0.083
MAPRE3 isoform 2 (UniProt Q9UPY8) | – | 0.22 | – | – | – | -0.264 | – | 0.007 | – | 0.06

Source: the supplement of paper PMC10849652
